Data: PubChem BioAssay AID624412 (The Scripps Research Institute Molecular Screening Center, 2012)
In all, about 1,400 compounds went through this assay and about 1,300 (93%) were called active. No stated cut-off is given here; in the data, active means inhibition above about 7%; inactive means the rest. So high a share suggests a set chosen from earlier hits. The list is a sample of the results.

Tested on: methionyl-tRNA synthetase (Trypanosoma brucei brucei)
Assay: inhibition of trypanosome methionyl-tRNA synthetase – biochemical, luminescence, confirmation (AID 624412)
Settings: T. brucei MetRS enzyme, luminescence (ATP depletion); at 11.9 µM; hits give high values

inhibition, inactive:
Cc1cc(C)cc(NC(=O)N(C)Cc2ccccc2)c1 3.08%
O=C(Nc1ccc(S(=O)(=O)Nc2ncccn2)cc1)c1cncc(Br)c1 2.54%

inhibition, active:
CC(=O)c1ccc(NC(=O)c2ccc(-n3cncn3)c([N+](=O)[O-])c2)cc1 72%
COc1ccccc1-n1c(SCC(=O)Nc2ccc(Cl)cc2)nc(O)c(Cc2ccccc2)c1=O 77.2%
OCCNc1nc2ccccc2n1-c1ncnc2sc3c(c12)CCC3 29.7%
CCN(CC)C(=O)C(=O)c1cn(CC(=O)NCc2ccc3c(c2)OCO3)c2ccccc12 79.4%
O=S(=O)(NCc1ccc(Cl)cc1Cl)c1cccs1 33.5%
Cc1ccc(CNC(=O)CSc2nnc3c(n2)[nH]c2ccc(F)cc23)cc1 78%
c1ccc(CN=C2Nc3ccccc3CS2)nc1 22%
O=C(NNC(=O)c1ccc(-n2cncn2)c([N+](=O)[O-])c1)c1ccccc1 50.4%
CCCCCCCC[n+]1cccc(C(=O)N2c3c(nc(N)[nH]c3=O)NC(C)C2C)c1 (stereo not drawn) 29.2%
O=C(Nc1ccccc1)Nc1nnc(COc2ccccc2F)s1 30.4%
O=C(NCC(O)c1nc2ccccc2[nH]1)c1ccc(Br)cc1 (stereo not drawn) 31.1%
Cc1c(CN2CCC(CO)(CCOc3ccccc3)CC2)[nH]c2ccc(Cl)cc12 19%
O=C(CC(=O)Nc1ccc(Cl)c(Cl)c1)N/N=C/c1ccc(O)cc1 17.2%
O=C(NCCN1CCOCC1)c1ccccc1N1C(=O)[C@@H]2Cc3c([nH]c4ccccc34)C(c3cccc(Cl)c3)N2C1=O (stereo partly drawn) 18.1%
CN(C(=O)CSc1nnc(-c2c[nH]c3ccccc23)o1)C1CCS(=O)(=O)C1 (stereo not drawn) 21.9%
O=C(CSCC(=O)Nc1cccc([N+](=O)[O-])c1)Nc1ccccc1 17%
O=C(NCc1cccc(CNC(=O)Nc2cccc(O)c2)c1)Nc1cccc(O)c1 17.5%
CN(C(=O)CSc1nnc(Nc2ccccc2)s1)C1CCS(=O)(=O)C1 (stereo not drawn) 12.5%
Cn1c(CCCOc2ccc(Cl)cc2Cl)n[nH]c1=S 12.2%
O=C(Nc1ccc(Cl)cc1)N1CCc2[nH]c3ccccc3c2C1 20.4%
CC(C)OCCCNc1ncnc2c1[nH]c1ccc(F)cc12 95.6%
NC1=NC(=O)S/C1=C\c1ccc(O)cc1 40.1%
O=C(/C(=N\O)n1cncn1)c1ccc(Br)cc1Br 18.3%
COC(=O)CN1C(=S)N(c2ccccc2)C(=O)C1CC(=O)Nc1ccc(Cl)cc1 (stereo not drawn) 27.5%
O=C(O)CCn1c(O)c(C=C2N=c3ccccc3=N2)sc1=S 42.3%
Cc1ccccc1OCC(=O)NNC(=O)c1ccc(-n2cncn2)c([N+](=O)[O-])c1 24.7%
COc1ccc(-c2[nH]ncc2/C=N/NC(=O)c2cc(Br)ccc2O)c(OC)c1 12.1%
O=C(Cn1c(NCCO)nc2ccccc21)c1ccc(Cl)cc1Cl 5.98%
COc1ccc(OCC(O)CNC(=O)Nc2ccc(Cl)cc2)cc1 (stereo not drawn) 78%
CSc1nsc(NC(=O)Nc2ccccc2)n1 39.8%
Cc1ccc(NC(=O)C(C)c2cccc(C(=O)c3ccccc3)c2)cc1 (stereo not drawn) 85.5%
CC(=N\NC(=O)c1cc(Br)ccc1O)/C(=N/O)C(=O)Nc1ccccc1 18.2%
NS(=O)(=O)c1ccc(CCNC(=O)Nc2ccc(Cl)cc2)cc1 37.4%
c1ccc2cc3c(NCCN4CCOCC4)ccnc3cc2c1 50.4%
CCCCN(C)Cc1c(C)[nH]c2ccc(Cl)cc2c1=O 67.1%
Cc1ccc(S(=O)(=O)N(C)C)cc1NC(=O)c1ccc(-n2cncn2)c([N+](=O)[O-])c1 69.4%
CCCCCn1nnnc1-c1nc2cc3ccccc3cc2[nH]c1=O 42.4%
S=c1[nH]nc(CSCc2ccc(Cl)cc2Cl)n1-c1ccccc1 13.2%
CCO[C@@H]1OC(C(=O)NCc2nc3ccccc3[nH]2)=C[C@H](C2CCCCC2)[C@H]1CCCO 48.9%
O=C(O)c1ccc(NS(=O)(=O)c2ccc3c(c2)C(=O)c2cc(S(=O)(=O)Nc4ccc(C(=O)O)cc4)ccc2-3)cc1 13.4%
O=C1CCCN1CCCNc1ncnc2c1[nH]c1ccccc12 55.3%
O=S(=O)(c1ccc(Br)cc1)N1CCC(c2nc3ccccc3[nH]2)CC1 20.5%
CC(C)(C)c1ccc(/C=C2\SC(=O)N=C2N)cc1 50.9%
O=C(OCc1nc2ccccc2[nH]1)C1CCCCC1 27.3%
Cc1ccc(S(=O)(=O)c2c[nH]c3ccc(C)cc3c2=O)cc1 45.7%
Clc1ccc(-c2cc(C3CCNCC3)[nH]n2)c(Cl)c1 52.6%
CCCCN1C[C@H](c2ccc(Br)cc2)[C@@H](CC(=O)Nc2ccc(Br)cc2)C1=O 62.2%
CCN1CCCC1CNc1ncnc2c1[nH]c1ccc(F)cc12 (stereo not drawn) 53.7%
COc1ccc(CCn2ccc(O)c(Cc3ccc(Cl)cc3Cl)c2=O)cc1OC 11.8%
Cc1ccc(N2C(=O)CC(NCc3ccc4c(c3)OCO4)C2=O)cc1Cl (stereo not drawn) 98.5%
O=C(NNc1cc(Cl)cc(Cl)c1)c1c(F)cccc1Cl 66.4%
O=C(CSc1nc2ccccc2[nH]1)N/N=C/C=C\c1ccccc1[N+](=O)[O-] 21.7%
Clc1ccccc1SCc1nc2ccccc2[nH]1 10.1%
Oc1[nH]c2ccc(Br)cc2c1N=Nc1nn[nH]n1 14.6%
OC(c1cc(Cl)cc(Cl)c1)c1ncc(-c2ccccc2C(F)(F)F)[nH]1 (stereo not drawn) 91.3%
O=C(Cn1c2[n+](c3ccc(C(F)(F)F)cc31)CCCCC2)Nc1c(F)cccc1F 29.8%
O=[N+]([O-])c1ccc(N2CCN(c3ccc(O)cc3)CC2)c(Cl)c1 10.9%
Cc1ccc(O)c(CNc2nc3ccccc3[nH]2)c1 85.4%
c1ccc2cc3[nH]c(CN4CCCCC4)nc3cc2c1 18.2%
O=C(Cc1ccc(S(=O)(=O)N2CCOCC2)s1)Nc1ccc(Br)c(C(F)(F)F)c1 33.2%
Cc1ccc(S(=O)(=O)c2c[nH]c3ccc(Cl)cc3c2=O)cc1 85.2%
COc1ccc(NC(=O)C(NC(C)=O)C(=O)NCc2ccccc2Cl)cc1 (stereo not drawn) 17.9%
COC(=O)/C(=C\Nc1ccccc1)NC(=O)c1ccc(Cl)cc1Cl 78%
O=C(Nc1cccc([N+](=O)[O-])c1)N1CCc2ccccc2C1 25.6%
Fc1ccc(NC(=S)N2CCc3[nH]c4ccccc4c3C2)cc1 35.4%
Cc1ccc(-c2cnc(C(O)c3cc(Cl)cc(Cl)c3)[nH]2)cc1 (stereo not drawn) 63.9%
